High-throughput results from PubChem BioAssay.
Rows were chosen to be rich in hits. Some 1.9% of all compounds tested hit in one or more screens of this group.
Efa HMGR inh: inhibitors of class II HMG-CoA reductase from Enterococcus faecalis. purified E. faecalis HMGR, NADPH absorbance 340 nm kinetic. inhibition, % at 10 µM. actives 0.41% (n = 190,000);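 active = inhibition above a set limit, the median over all tested compounds plus 3 SD, cut at about 9.5% in these data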;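 also: enzyme runs in reverse so mevalonate oxidation gives rising NADPH absorbance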
EP2 mod: modulates human prostaglandin E2 receptor EP2 signaling. EP2-expressing cells, cAMP HTRF FRET, PGE2 co-stimulation. induction, % at 25 µM. actives 0.83% (n = 260,000);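 active = compounds whose cAMP rise, as percent of the full-agonist control response, exceeds 60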;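 also: rat C6 glioma line stably carrying human EP2 under a CMV promoter; the protocol text gives 20 µM as final concentration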
Furin inhibitor: blocks human furin protease activity; P09958; purified furin, fluorogenic substrate cleavage; inhibition, % at 20 µM or 30 µM; actives 0.061% (n = 220,000); AID 463115; in the data active = inhibition above about 25%
Target sequence (P09958 108-714 limits assumed): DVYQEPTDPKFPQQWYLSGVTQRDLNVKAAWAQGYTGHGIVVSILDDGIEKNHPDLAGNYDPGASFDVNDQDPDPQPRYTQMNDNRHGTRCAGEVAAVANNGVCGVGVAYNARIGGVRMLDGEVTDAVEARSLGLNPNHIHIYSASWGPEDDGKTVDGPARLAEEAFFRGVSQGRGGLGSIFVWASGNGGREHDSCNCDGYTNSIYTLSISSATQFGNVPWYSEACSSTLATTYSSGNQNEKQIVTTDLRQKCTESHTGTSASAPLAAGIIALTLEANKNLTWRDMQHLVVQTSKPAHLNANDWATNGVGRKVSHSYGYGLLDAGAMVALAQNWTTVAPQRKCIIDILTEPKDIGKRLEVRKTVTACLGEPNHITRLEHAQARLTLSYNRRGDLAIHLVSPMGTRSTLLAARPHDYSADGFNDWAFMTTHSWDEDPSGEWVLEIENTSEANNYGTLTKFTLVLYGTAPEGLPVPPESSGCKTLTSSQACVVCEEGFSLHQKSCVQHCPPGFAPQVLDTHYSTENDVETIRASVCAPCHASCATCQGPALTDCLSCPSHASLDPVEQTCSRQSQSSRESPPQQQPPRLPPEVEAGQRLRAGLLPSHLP
PGE2 EP2 inh: EP2 receptor (human) inhibition. P43116. C6 glioma cells expressing human EP2, cAMP TR-FRET; cells stimulated with saturating PGE2. actives 0.52% (n = 260,000). inhibition, % at 25 µM. AID 1422;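 active = percent inhibition above 40 after rounding to a whole number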;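 also: rat C6 glioma host cells with rolipram phosphodiesterase inhibitor present; the protocol text gives 20 µM as final concentration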
Calpain2 inh: inhibitors of pig calpain II; inhibition, % at 16 µM; purified calpain II, fluorogenic peptide substrate, 30 min; actives 0.37% (n = 220,000); AID 1236;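 active = inhibition above about 50%, limit read from the data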
Hits are given with their value; . = inactive; / = no result given; ! = not active in a repeat.

SMILES	Efa HMGR inh	EP2 mod	Furin inhibitor	PGE2 EP2 inh	Calpain2 inh
COc1cc(/C=C2/C(C)=C(C#N)c3nc(N)c(C#N)c(C)c32)cc(OC)c1O	/	.	/	.	/
CCOC(=O)c1ccc(NC(=O)C(=O)NCc2ccc3c(c2)OCO3)cc1	/	.	/	.	/
Cc1ccc2cc(CN(Cc3ccccc3)Cc3nnnn3C3CCCC3)c(=O)[nH]c2c1	.	62	.	.	.
CC1(C)CC(=O)C2=C(C1)Nc1ccccc1NC2c1cc(O)ccc1O (stereo not drawn)	/	.	/	47.4	/
Oc1c(Cl)cc(C(c2cc(Cl)c(O)c(Cl)c2)C(c2cc(Cl)c(O)c(Cl)c2)c2cc(Cl)c(O)c(Cl)c2)cc1Cl	/	.	/	49	/
CC(C)Cn1c(-c2ccccc2F)n[nH]c1=S	.	.	.	.	.
CCOC(=O)Cn1c(S(=O)(=O)Cc2ccc(F)cc2)nc(-c2ccccc2)c1-c1ccccc1	.	.	.	.	.
CC(=O)c1c(C(C)=O)c(C)n(C(c2ccccc2)c2ccccc2)c1C	.	.	.	.	50.5
COC(=O)c1ccc2nc(NC(=O)C(C)(C)C)sc2c1	.	.	.	.	90.5
COc1ccc(OC)c(C(=O)CSc2nnc(COc3ccc(Cl)c(C)c3)o2)c1	/	.	/	.	/
O=C(c1ccc(S(=O)(=O)NCc2cccs2)cc1)N1CCc2ccccc2C1	/	.	/	.	/
COc1ccc(-c2nc(C)sc2CC(=O)NC2CCCOC2)cc1OC (stereo not drawn)	/	.	/	.	/
c1ccc2c[n+](CCCC[n+]3ccc4ccccc4c3)ccc2c1	/	.	/	43	/
O=[N+]([O-])c1ccc(N(c2ccccc2)c2ccccc2)cc1	.	61	.	.	.
CCCS(=O)(=O)Nc1c(C(=O)OC)[nH]c2ccccc12	.	.	.	.	.
Cc1cc(O)c(C(C)C)cc1C1(c2cc(C(C)C)c(O)cc2C)OC(=O)c2ccccc21	/	.	.	76.4!	.
Cc1nn(-c2ccccc2)c(Cl)c1/C=N/NC(=O)c1ccc(NS(=O)(=O)c2cccs2)cc1	9.6	.	.	.	.
COc1cccc(Cn2c(-c3nonc3N)nc3ccccc32)c1	.	64	.	.	.
CC1CCCN(Cc2cnc(Cl)s2)C1 (stereo not drawn)	.	.	.	.	.
Cc1ccc(C)c2[nH]c(=O)c(C(c3nnnn3C3CCCC3)N3CCCc4ccccc43)cc12 (stereo not drawn)	/	.	/	.	/
COc1cc(C)c(NC(=S)Nc2ccc(C)c(Cl)c2)cc1OC	.	.	.	.	.
c1ccc2c(c1)nc(N1CCCCCC1)c1ccccc12	/	63.1	.	.	.
COc1ccc(-n2nnnc2-c2ccccc2)cc1	.	.	.	.	.
Cc1sc(N)c(C(=O)c2ccc(Br)cc2)c1C	/	71	/	.	/
CCc1ccc(C2C(C#N)=C(N)Oc3n[nH]c(-c4cc(C)sc4C)c32)cc1 (stereo not drawn)	/	.	/	.	/
SMILES	Efa HMGR inh	EP2 mod	Furin inhibitor	PGE2 EP2 inh	Calpain2 inh
CC1(c2ccccc2)CC(c2ccccc2)=Nc2ccccc2N1 (stereo not drawn)	/	87.8	.	.	.
COc1cc(CN2CCC(O)(c3ccccc3F)CC2)ccc1OCC(N)=O	/	.	/	.	/
C=CCn1c(CCCNC(=O)c2ccccc2OC)nc2ccccc21	.	.	.	.	81
CC(C)c1onc(C(=O)Nc2cccc(O)c2)c1[N+](=O)[O-]	.	.	.	.	.
CC(C)(C)c1csc(N/N=C/c2cccnc2)n1	.	.	.	.	51
O=S(=O)(c1ccccc1)c1cccc(S(=O)(=O)N2CCCC2)c1	/	.	/	.	/
O=C(NCc1ccccc1)c1ccc2c(=O)n(CC3CCCO3)c(=S)[nH]c2c1 (stereo not drawn)	.	.	.	.	.
CCOC(=O)C1CCN(S(=O)(=O)c2cc(Br)cc3c2N(C(=O)C2CC2)CC3)CC1	.	.	.	.	61.4
Cn1c(=O)c2[nH]c([C@@H]3CC(=O)C[C@H](c4nc5c([nH]4)c(=O)n(C)c(=O)n5C)N3)nc2n(C)c1=O	/	.	/	45.8	/
Cc1ccc(-n2c(SCC(=O)NC3CCCCC3)nnc2-c2ccco2)cc1	/	.	/	.	/
Cc1cc(C)c(NC(=O)COC(=O)Cc2ccsc2)c(C)c1	.	.	.	.	62.1
CCOc1ccc(NC(=S)N(Cc2cc3cccc(C)c3[nH]c2=O)C2CCCCC2)cc1	/	.	/	.	/
CN(Cc1ccccc1)C(=O)CC(c1ccccc1)c1cc(Cl)ccc1O (stereo not drawn)	.	61	.	/	.
O=C(c1ccncc1)N1CCN(C2CCCCCC2)CC1	/	.	/	.	/
CCOC(=O)c1sc(N/N=C/c2ccccc2)nc1C	9.9	61.5	.	.	.
COc1ccccc1N(C(=O)Cc1cccs1)C(C(=O)NC1CCCC1)c1ccc(F)cc1 (stereo not drawn)	/	.	/	.	/
